From PubChem
BRCA1 expr act – activators of BRCA1 expression | MCF7-BRCA1-FFLuc reporter, luminescence, 48 h; response scale: scaled: vehicle 0%, 10 µM genistein 100% | hit rate 1.1% among 380,000 | Potency, µM (highest dose often 46.1 µM), for the others: at the highest dose activation, usual class: activators; also: potency is read from the fitted curve at half-maximal effect; nearly all actives have a fitted effect of over 80% in size
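Quantitative HTS in MCF7 cells stably reporting BRCA1 expression via firefly luciferase. Compound treatment lasts 48 h at 37 °C in phenol-red free MEM. Activation is expressed relative to genistein at 10 microM and DMSO.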
Gal4-VP16 FLuc – inhibits Gal4-VP16 luciferase reporter, ROR gamma counter-screen. Drosophila S2 Gal4-VP16 UAS-luciferase, luminescence, 20 h. Potency, µM (series often up to 53.6 µM), for the others: at the highest dose activity, negative = inhibition, usual class: inhibitors. hit rate 3.5% among 310,000. AID 2546;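 also: Gal4-VP16 expression switched on by copper sulfate through the metallothionein promoter; potency is read from the fitted curve at half-maximal effect; % is scaled to controls: 0 for no effect and ±100 for the full control effect; nearly all actives have a fitted effect of over 50% in size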
ELG1 repair inh – blocks ELG1-dependent DNA repair in HEK293T cells | HEK293T ELG1-luciferase reporter, luminescence, 16 h; DNA damage induced by 5-fluorouridine | Potency, µM (titrated, usually from 46.1 µM), for inactives: at the highest dose activity change, negative = inhibition, most hits filed as inhibitors | hit rate 2.3% among 330,000 | AID 504467; also: potency is read from the fitted curve at half-maximal effect; % is scaled to controls: 0 for no effect and ±100 for the full control effect; nearly all actives have a fitted effect of over 55% in size
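Reporter activity after DNA damage by 5-fluorouridine is monitored. Compound-treated cells incubate 16 hr at 37 °C, then ONE-Glo is added for 30 min before luminescence reading.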
p53 reactivator – mutant p53 re-activation in reporter cells; H1299 p53-A138V BP100-luciferase reporter, luminescence, 24 h; Potency, µM (doses to about 92.2 µM), inactives show at the highest dose activity change, positive = activation, actives largely listed as activators; hit rate 0.063% among 320,000; also: potency is read from the fitted curve at half-maximal effect; % of control where 0% means no effect; nearly all actives have a fitted effect of over 45% in size
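H1299 (p53-null), stable ts p53-A138V + BP100-Luc; 1000 cells/well, Opti-MEM/10% FBS; cpd 4 pt, 1:5; 24 h, 37 deg C, 5% CO2; detection reagent 10 min RT; luminescence.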
Giardia kill – Giardia lamblia killing; Giardia lamblia trophozoite viability; activity change, % at 7.66 µM, hits read low; hit rate 0.15% among 340,000; AID 540267; in the data active = activity change below about -80%; inconclusive = between about -30% and that limit;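 also: parasites exposed to compound for two days anaerobically before the ATP read; % is scaled to controls: 0 for no effect and ±100 for the full control effect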
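Media and compound were dispensed first, then trophozoites at 100 cells/well; plates sat 48 hrs at 37 deg C without oxygen before ATP luminescence reagent was added and read after 15-30 min at room temperature.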
RORgamma inh – blocks mouse ROR gamma transcriptional activity | Potency, µM (highest dose often 53.6 µM), inactives show at the highest dose activity change, negative = inhibition, most hits filed as inhibitors | hit rate 5.4% among 310,000 | Drosophila S2 Gal4-RORgamma UAS-luciferase reporter, 20 h | AID 2551 | P51450; also: potency is read from the fitted curve at half-maximal effect; % is scaled to controls: 0 for no effect and ±100 for the full control effect; nearly all actives have a fitted effect of over 60% in size
Target sequence (P51450 whole entry, looked up, the tested form may be a part): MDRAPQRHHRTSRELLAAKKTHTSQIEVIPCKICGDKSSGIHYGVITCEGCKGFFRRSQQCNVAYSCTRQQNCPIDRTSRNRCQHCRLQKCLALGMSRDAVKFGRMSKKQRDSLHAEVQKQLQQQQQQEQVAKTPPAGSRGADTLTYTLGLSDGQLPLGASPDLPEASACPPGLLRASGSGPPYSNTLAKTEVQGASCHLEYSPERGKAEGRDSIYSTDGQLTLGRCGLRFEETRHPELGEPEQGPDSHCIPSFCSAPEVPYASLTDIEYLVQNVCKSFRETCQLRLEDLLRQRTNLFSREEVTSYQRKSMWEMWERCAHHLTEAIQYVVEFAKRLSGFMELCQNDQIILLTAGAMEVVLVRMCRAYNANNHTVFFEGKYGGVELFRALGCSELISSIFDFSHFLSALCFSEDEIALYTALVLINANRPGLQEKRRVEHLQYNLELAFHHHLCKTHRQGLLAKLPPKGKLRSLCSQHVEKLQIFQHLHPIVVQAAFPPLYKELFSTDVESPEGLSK
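Stable Schneider cell line, Gal4 DNA-binding domain fused to ROR gamma, UAS-luciferase. Cmpd 1 hr RT → CuSO4 700 uM final → 20 hr RT → luciferase reagent 10 min → luminescence.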
* = called active by the depositor; ? = inconclusive; . = not tested or not shown; [ ] = dose if it differs, or a comment. This is a sample that favours compounds with a hit; in the whole collection about 7.6% have one here. Unless noted, calls follow the shape of the dose curve; as a rule, active = well fitted curve in the direction sought with a large enough effect; inconclusive = small, poorly fitted or top-dose-only effect, or another doubt; inactive = no such curve, though single readings can be large; an effect the other way counts as inactive or inconclusive.

SMILES	BRCA1 expr act	Gal4-VP16 FLuc	ELG1 repair inh	p53 reactivator	Giardia kill	RORgamma inh
CCOc1ccccc1C(=O)NCC(=O)N(C)CC(=O)Nc1ccc(N2CCOCC2)cc1	-18%	.	.	.	.	.
CN(C)S(=O)(=O)c1ccc(C(=O)Nc2nnc(-c3ccc4c(c3)CCCC4)o2)cc1	-44%	0.089µM*	?	-2%	-3	0.13µM*
COc1ccc(-c2cc(C(=O)N(C)Cc3cccc(OC)c3OC)c3ccccc3n2)cc1OC	-45%	-5%	13µM*	-5%	9	15%
O=C(NC(=S)N1CCCCC1)C12CC3CC(CC(C3)C1)C2	7%	13µM*	3%	2%	5	7.1µM*
Cc1ccccc1Oc1nc(-c2ccccn2)nc2ccccc12	-56%	1.3µM*	?	-1%	-29	0.32µM*
CC1(C)CC2CC(C)(CN2C(=S)NC(=O)c2ccccc2Cl)C1 (configuration not stated)	-28%	1µM*	-1%	-4%	13	1.3µM*
Cc1ccc(CNS(=O)(=O)c2ccc(CN3C(=O)c4cccnc4C3=O)cc2)o1	-15%	-7%	22%	2%	-15	-12%
Cc1cc([N+](=O)[O-])cc(/C=N/n2c(C)nc3ccccc3c2=O)c1O	-67%	5%	?	17%	-12	13µM*
COc1ccc(CN(CC(=O)NCC2CCCO2)C(=O)CNS(=O)(=O)c2ccccc2)cc1 (configuration not stated)	-2%	-1%	3%	3%	-11	20%
O=C(NCc1ccc(F)cc1)Nc1nnc([C@@H]2C[C@H](O)[C@@H](CO)O2)s1	6%	.	.	.	.	.
Cc1nc(Nc2ccccc2)sc1C(=O)Nc1ccccc1	6.3µM*	9%	?	7%	-11	?
CCC(=O)OCC(=O)[C@@]1(OC(=O)CC)[C@@H](C)C[C@H]2[C@@H]3CCC4=CC(=O)C=C[C@]4(C)[C@@]3(F)[C@@H](O)C[C@@]21C	.	-4%	.	.	.	-24%
Cc1cccc(N2C(=O)c3cccc4c(N(C)CCO)ccc(c34)C2=O)c1	-1%	-24%	0%	4%	2	1.3µM*
CC(C)c1ccc(C(=O)Nc2cccnc2)cc1	11%	-19%	?	?	-15	?
N=C(N=C(N)N)N1CCc2ccccc21	-13%	-10%	2%	0%	-1	-15%
COC(=O)Cc1ccc(NC(=S)NCCSc2ccc(C)cc2)cc1	-28%	1%[10 µM]	0%	13%	1	?
FC(F)(F)Oc1ccc(NC(=S)Nc2ccccc2N2CCOCC2)cc1	-32%	?	?	-1%	6	7.9µM*
COc1ccc(Br)cc1/C=N/NC(=O)c1cc(OC)c(OC)c(OC)c1	-27%	5%	?	-12%	-21	?
O=C(O)c1cccc(Oc2ccccc2[N+](=O)[O-])c1	-11%	-20%	6%	-3%	-11	-32%
CN(CC1CCOCC1)C(=O)c1ccc2nc(Cc3cccc(Cl)c3)oc2c1	-14%	-10%	?	-22%	11	16%
O=C(Nc1nc2ccccc2n1CCN1CCCCC1)C1CCCCC1	-40%	7.1µM*	4%	7%	-7	2µM*
Cc1cc(-c2ccco2)n(-c2ccccc2)n1	-4%	0%	9%	1%	0	-10%
CCOC(=O)CC(Nc1nc(N2CCOCC2)nc(N2CCOCC2)n1)c1ccccc1Cl (configuration not stated)	0%	-6%	9.2µM*	-1%	-6	18%
CCOc1cc(-c2noc(CCC(=O)Nc3cccnc3)n2)ccc1OC	12%	-12%	21µM*	-3%	-8	9%
COc1cc(C=O)ccc1OCCCCOc1ccccc1[N+](=O)[O-]	21%	3%	5%	-3%	9	6%
SMILES	BRCA1 expr act	Gal4-VP16 FLuc	ELG1 repair inh	p53 reactivator	Giardia kill	RORgamma inh
N/C(=N\OC(=O)c1ccc2c(c1)OCO2)c1ccncc1	4.5µM*	?	?	14%	-2	10µM*
Cc1nc2ncnn2c(C)c1CCC(=O)NCc1ccc(Cl)cc1	3%	.	.	.	.	.
Cc1cccc(C)c1NC(=S)NCCSc1ccc(Cl)cc1	-47%	?	?	-1%	-7	2.5µM*
COc1ccc(C2c3ccc(O)cc3Oc3ncn4nc(-c5cccnc5)nc4c32)cc1OC (configuration not stated)	-65%	-18%	10µM*	4%	-2	2%
Cn1c(=O)[nH]c(=O)c2c1nc(N1CCN(c3ccccc3)CC1)n2CCSc1ncccn1	8%	0%	?	-2%	-8	?
c1cncc(-c2nc(N3CCCCCC3)c3ccccc3n2)c1	-31%	?	?	-19%	3	11µM*
CCc1ccc(NC(=O)Nc2cccs2)cc1	?	-12%	?	?	-25	-16%
Cc1cc(NC(=O)c2ccc3[nH]c(C)c(C)c3c2)ccn1	25%	-7%	6%	9%	10	22%
CCOC(=O)CN1C(=O)C(C)(C)Oc2ccc(C(=O)Nc3ccccc3OC)cc21	-21%	7%	18µM*	-4%	-8	3%
Cc1cc2cc(CNC(=O)Nc3ccccc3)ccc2[nH]1	11µM*	-10%	?	15%	-8	16%
CCCCCC1OC1C/C=C\C/C=C\C/C=C\CCCC(=O)O (configuration not stated)	.	-3%	.	.	.	-14%
CC(=O)c1ccc(S(=O)(=O)NCC2(N3CCOCC3)CCCCC2)cc1	-9%	.	11%	5%	11	.
CCc1ccc(-c2nn(-c3ccccc3)cc2C2SCC(=O)N2Cc2ccco2)cc1 (configuration not stated)	-17%	9%	?	1%	6	33%
CCCOc1ccc(C(=O)c2nc3c(n2O)CCCCC3)cc1	3%	20µM*	3%	20%	9	14%
COc1cccc(/C=C/C(=C2/C(=O)N(c3ccccc3)N=C2C)c2ccccc2)c1OC	-6%	?	7.3µM*	6%	5	-9%
O=C(Nc1cccc(S(=O)(=O)N2CCCCC2)c1)c1ccc([N+](=O)[O-])o1	-99%	?	?	-10%	-96*	10µM*
CN(CCCN1CCOCC1)C(=O)c1ccc2nc(Cc3cccc(Cl)c3)oc2c1	-22%	-3%	15µM*	-4%	23	-1%
COc1ccc(CC(=O)Nc2ccc(C(N)=O)cc2)cc1	-5%	-8%	5%	-1%	-12	-7%
CC(NC(=O)Cn1cnc([N+](=O)[O-])n1)c1ccccc1 (configuration not stated)	0%	8%	15%	3%	3	-9%
COc1ccc(C(=O)CSc2cc(C)nc(SCC(=O)c3ccc(C)cc3)n2)cc1	-5%	0%	5.2µM*	4%	-1	?
Cc1c(Cl)c(C(F)(F)F)nn1CC(=O)NCc1ccco1	-11%	9%	10%	-3%	1	24%
